The list is not random: actives were taken first. Their share in the collection is about 19%.
TDP1 cell noCPT – qHTS for Inhibitors of human tyrosyl-DNA phosphodiesterase 1 (TDP1): qHTS in cells in absence of CPT; 15% of 420,000 active; DT40 Tdp1-/- hTDP1 cells, no CPT, ATP luminescence, 48 h; Potency, µM (doses to about 46.2 µM), inactives show at the top dose activity change, negative = growth inhibition, actives largely listed as inhibitors; AID 686978, 2013; also: nearly all actives have a fitted effect of over 55% in size
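A cellular qHTS used chicken DT40 cells lacking endogenous Tdp1 but carrying stably transfected human TDP1. Compounds were applied without camptothecin, and cell growth kinetics were judged by ATP-dependent luminescence after ≥48 hr.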
HT1080 IDH1KD tx – qHTS for induction of synthetic lethality in tumor cells producing 2HG: qHTS for the HT-1080-IDH1KD cell line; HT-1080 IDH1 knockdown viability, ATP luminescence, 48 h; 2% of 360,000 active; Potency, µM (titrated, usually from 46.1 µM), without a hit: at the highest dose activity, negative = toxicity, actives largely listed as cytotoxic;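 also: 0% = DMSO wells and -100% = cell-free medium wells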
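Luminescent ATP read-out (CellTiter-Glo, 10 min at room temperature) after 48 h compound exposure at 37 °C gave viability of IDH1-knockdown HT-1080 cells. Activity was normalised to DMSO and cell-free wells, then fitted as concentration-response curves.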
HT1080-NT tox – qHTS for induction of synthetic lethality in tumor cells producing 2HG: qHTS for the HT-1080-NT fibrosarcoma cell line; HT-1080-NT fibrosarcoma viability, CellTiter-Glo ATP luminescence, 48 h; Potency, µM (titrated, usually from 46.1 µM), inactives show top-dose activity, negative = less viability, hits mostly cytotoxic; 1.6% of 360,000 active;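 also: NT is the 2HG producing partner of a matched IDH1 knockdown line; 0% = DMSO-treated cells and -100% = media-only wells without cells; nearly all actives have a fitted effect of over 55% in size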
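A 48-hour cytotoxicity screen used HT-1080-NT cells plated 2 hours before compound delivery. ATP-based CellTiter-Glo luminescence measured viability, normalized to DMSO and no-cell controls.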
KB-3-1 tox – qHTS assay for MDR1-selective chemotherapeutics: Primary screen using the parental adenocarcinoma cell KB-3-1 | AID 1347075, 2019 | Potency, µM (doses to about 46.1 µM), actives largely listed as cytotoxic | KB-3-1 viability, CellTiter-Glo ATP luminescence, 72 h | 1.4% of 400,000 active; also: nearly all actives have a fitted effect of over 60% in size
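Cells are dispensed, compounds pinned in, plates held at 37 °C for 72 h, then CellTiter-Glo is added and luminescence read after 10 minutes. Cell line: parental KB-3-1 in phenol-red-free DMEM, 10% FBS.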
KB-V1 MDR tox – qHTS assay for MDR1-selective chemotherapeutics: Primary screen using the drug-selected MDR subline cells KB-V1 | 3.4% of 400,000 active | KB-V1 MDR cells viability, CellTiter-Glo, 72 h | Potency, µM (highest dose often 46.1 µM), most hits filed as cytotoxic; also: nearly all actives have a fitted effect of over 60% in size
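KB-V1 cells (P-gp-expressing MDR subline of KB-3-1) in phenol-red-free DMEM with 10% FBS were exposed to library compounds over a concentration series for 72 h at 37 degrees C. Viability read by CellTiter-Glo luminescence; concentration-effect curves fitted after normalization.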
DT40 TDP1 CPT – qHTS for Inhibitors of human tyrosyl-DNA phosphodiesterase 1 (TDP1): qHTS in cells in presence of CPT; Potency, µM (top dose mostly 46.2 µM), for inactives: at the top dose activity change, negative = growth inhibition, hits mostly inhibitors; 12% of 420,000 active; chicken DT40 Tdp1-/-;hTDP1 cells + 20 nM CPT, ATP luminescence, 48 h; also: nearly all actives have a fitted effect of over 55% in size
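Chicken DT40 Tdp1-/- cells stably complemented with human TDP1 were seeded at 400 cells/well in medium containing 20 nM camptothecin, exposed to pin-transferred compounds, and grown at 37 °C for at least 48 hr. Viability was read as ATP luminescence.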
* hit, by the source's call; i = inactive; ? = inconclusive; / = no result given; [ ] = dose if it differs, or a comment. Calls follow the shape of the dose curve; as a rule, active = well fitted curve in the direction sought with a large enough effect; inconclusive = small, poorly fitted or top-dose-only effect, or another doubt; inactive = no such curve, though single readings can be large; an effect the other way counts as inactive or inconclusive. Unless noted, % is scaled to controls: 0 for no effect and ±100 for the full control effect; potency is read from the fitted curve at half-maximal effect.

SMILES	TDP1 cell noCPT	HT1080 IDH1KD tx	HT1080-NT tox	KB-3-1 tox	KB-V1 MDR tox	DT40 TDP1 CPT
CC1CC(C)CN(c2ncnc3c2cnn3Cc2ccc(Cl)cc2)C1 (stereo not drawn)	?	-20%	?	i	?	?
Cc1ccsc1C(=O)N(Cc1nnc(-c2ccccc2Cl)o1)C1CC1	?	1%	12%	i	?	?
CCOC(=O)N1CCC2(CC1)OC(=O)C(C)=C2C(=O)NCc1cccc(OC)c1	?	/	/	i	i	-27%
COc1ccc(-c2noc(N3CCCC(C(=O)Nc4ccc(F)cc4F)C3)n2)cc1 (stereo not drawn)	?	-5%	-4%	i	?	?
COc1ccc2[nH]c(=O)c(CNc3ccc(C)cc3C)cc2c1	21µM*	-17%	-3%	i	i	5.8µM*
CCn1c2ccccc2c2cc(NC(C)=O)ccc21	1%	-4%	2%	i	?	15%
Cc1cccc(N(CC(=O)Nc2cccc(Cl)c2C)S(C)(=O)=O)c1C	?	/	/	i	i	?
CCOc1ccc(OCC)c(NS(=O)(=O)c2c(C(=O)N3CCCCCC3)c(C)n(C)c2C)c1	?	/	/	i	i	?
CCCCc1ccc(S(=O)(=O)NC(=O)C2(C)CCN2C(=O)Cc2ccccc2)cc1 (stereo not drawn)	-15%	15%	22%	i	i	-15%
COCCN(C(=O)CSc1nnc(-c2ccc(F)cc2)n1N)c1c(N)n(CC(C)C)c(=O)[nH]c1=O	-17%	8%	7%	i	i	-8%
CC1CCN(c2nc3c(c(=O)n(C)c(=O)n3C)n2CCSc2nc3ccccc3s2)CC1	21µM*	-10%	-7%	?	15µM*	10µM*
Cc1ccc(-n2nc3c(c2NC(=O)/C=C\c2ccc4c(c2)OCO4)CSC3)cc1	18µM*	4%	8%	?	?	?
COc1cc(C(C)=O)ccc1OCC(=O)Nc1ccccc1N1CCCCC1	8.2µM*	?	?	?	?	9.2µM*
CCOc1ccc(S(=O)(=O)N(CCO)CCO)cc1-c1nc2c(C(C)(C)C)nn(C)c2c(=O)[nH]1	18µM*	-11%	-16%	i	i	?
COc1cc(/C=C2\CC(C(C)(C)C)C/C(=C\c3cc(OC)c(OC)c(OC)c3)C2=O)cc(OC)c1OC (stereo not drawn)	9.2µM*	5.8µM*	12µM*	8.2µM*	i	15µM*
Cc1cccc(-n2ccnc2SCC(=O)Nc2nc3ccccc3s2)c1	23µM*	/	/	i	i	?
O=C(O)Cn1nc(-c2ccc(F)cc2)oc1=O	?	8%	16%	i	i	16µM*
O=C(NCC(c1ccco1)N1CCCC1)c1cc2cc(Cl)ccc2o1 (stereo not drawn)	?	-10%	-10%	i	9.2µM*	18µM*
Oc1ccccc1C=NCc1ccccc1	?	/	/	/	/	5%
CCc1cc(Cn2nc(-c3ccccc3)cc2C(=O)NCC2CC2)on1	-30%	3%	0%	i	i	?
Cc1c(C(=O)N2CCCC(C)C2)sc2ncnc(NCCN3CCCCC3)c12 (stereo not drawn)	-24%	/	/	/	/	-2%[9.04 µM]
CCOC(=O)C1=NN(c2ccccc2)C2(S1)SC(C(C)=O)=C(C)N2c1ccccc1 (stereo not drawn)	15µM*	-17%	-29%	?	?	?
COc1ccc(OC)c(NC(=O)c2cnc(Nc3ccccc3OC)c3ccccc23)c1	5.8µM*	?	?	7.3µM*	6.5µM*	5.2µM*
O=C(Nc1sc2c(c1C(=O)NCC1CCCO1)CCC2)c1cc(=O)c2cc(Cl)ccc2o1 (stereo not drawn)	?	/	/	i	i	9%
COc1ccc(C(C)NC(=O)CC23CC4CC(CC(C4)C2)C3)cc1 (stereo not drawn)	16µM*	-2%	0%	i	i	?
SMILES	TDP1 cell noCPT	HT1080 IDH1KD tx	HT1080-NT tox	KB-3-1 tox	KB-V1 MDR tox	DT40 TDP1 CPT
CCCc1cc(NCc2ccccn2)n2nc(C)c(-c3ccccc3)c2n1	0.92µM*	?	-25%	?	i	0.58µM*
CNC(=O)OCc1snc(-c2ccccc2)c1COC(=O)NC	-7%	7%	25%	i	i	0%
CCCCOc1ccc(Cn2c(=O)sc3ccccc32)cc1OC	?	/	/	i	?	?
COc1ccc(/C=N/NC(=O)c2cccc([N+](=O)[O-])c2)cc1OS(=O)(=O)c1ccccc1	16µM*	17%	12%	i	i	?
COc1ccc(-n2nnnc2-c2cccnc2)cc1	-20%	-2%	-2%	i	i	2%
COc1cc2c(cc1OC)C(COc1ccccc1OC)N(C(=O)CC(C)C)CC2 (stereo not drawn)	18µM*	/	/	i	?	?
COc1ccc(C(=O)Nc2cccc(C)c2)cc1S(=O)(=O)N1CCOCC1	-9%	10%	23%	i	i	1%
O=C(Cc1cccc(NC(=O)C2CCCN(C(=O)C3CC3)C2)c1)Nc1cccc(C(=O)N2CCOCC2)c1 (stereo not drawn)	5%	5%	10%	i	i	-1%
Cc1ccc(C)c(CN2C(=O)CSc3ccc(C(=O)NCc4ccc(F)cc4)cc32)c1	?	/	/	i	i	16µM*
Cc1ccc(NC2CCCN(C(=O)CN3C(=O)CSC3=O)C2)cc1C (stereo not drawn)	-2%	0%	3%	i	i	9%
